Only some compounds are listed: those with a hit (about 8.3% of all), similar ones and a draw of the others.
FMDV inh – blocks foot and mouth disease virus; FMDV antiviral cell-based qHTS; Potency, µM (top dose mostly 57.9 µM), without a hit: at the highest dose activity change, negative = inhibition, actives largely listed as inhibitors; actives 1.2% (n = 410,000); calls by dose curve; tested in HEK293T cells; note: read-out not given here; potency is the fitted concentration of half-maximal effect; nearly all actives have a fitted effect of over 45% in size
HCV inh – HCV inhibition; Huh7.5.1 HCVcc-Cre infection, luciferase reporter, 44 h; Potency, µM (doses to about 41.8 µM), for the others: top-dose activity change, negative = inhibition, hits mostly inhibitors; actives 3.4% (n = 340,000); note: potency is the fitted concentration of half-maximal effect
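Whole-lifecycle infectious HCVcc-Cre system; cells 1,000/well, compound then virus (~0.5 moi) added 4 h after plating, 44 h culture. Luciferase read 15 sec following 15 min substrate incubation, room temp.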
Lassa entry inh – inhibitors of Lassa virus binding or cell entry; Lassa virus pseudotype entry inhibition, cell reporter; Potency, µM (top dose mostly 37.9 µM), for the others: at the highest dose activity change, negative = inhibition, hits mostly inhibitors; actives 1.2% (n = 300,000); AID 540256; calls by dose curve; tested in HEK293 cells; note: potency is the fitted concentration of half-maximal effect; nearly all actives have a fitted effect of over 50% in size
Giardia FBPA inh – Giardia lamblia aldolase inhibition; AID 2451; A8B2U2; actives 0.71% (n = 290,000); purified Giardia FBPA; Potency, µM (top dose mostly 59.6 µM), for inactives: at the highest dose activity, negative = inhibition, usual class: inhibitors; note: potency is the fitted concentration of half-maximal effect; nearly all actives have a fitted effect of over 55% in size
Target sequence (A8B2U2 whole entry, looked up): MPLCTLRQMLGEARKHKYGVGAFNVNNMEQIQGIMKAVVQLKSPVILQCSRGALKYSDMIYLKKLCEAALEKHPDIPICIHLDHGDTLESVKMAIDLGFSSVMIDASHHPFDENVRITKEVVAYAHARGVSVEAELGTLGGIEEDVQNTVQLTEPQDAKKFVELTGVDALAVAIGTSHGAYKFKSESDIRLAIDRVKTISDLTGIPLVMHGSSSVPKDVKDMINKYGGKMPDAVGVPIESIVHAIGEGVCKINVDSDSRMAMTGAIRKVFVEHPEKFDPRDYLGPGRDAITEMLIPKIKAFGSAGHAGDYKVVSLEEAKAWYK
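40 nM FBPA preincubated 10 min at RT with compound (up to 57.5 uM final), then substrate plus GAPDH/TPI/NAD/arsenate coupling and diaphorase/resazurin added. Fluorescence read after 20 min at RT, 525/598 nm.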
HCMV inh – human cytomegalovirus inhibition. HFF cells, HCMV-luciferase reporter, 72 h; stronger effect = lower value. activity change, negative = inhibition, % at 57.5 µM. actives 4.5% (n = 410,000); in the data active = activity change below about -60%; inconclusive = no clear call, values can overlap the other calls; inactive = above about -39%
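Two-dose cell screen: HFF monolayers treated with compounds and infected with luciferase-expressing HCMV at 1 PFU/cell, 72 h at 37C, then lysed for luciferase measurement.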
Marburg entry inh – blocks Marburg virus binding to or entry into cells. Potency, µM (doses to about 37.8 µM), inactives show at the top dose activity change, negative = inhibition, most hits filed as inhibitors. Marburg virus pseudotyped entry inhibition, cell reporter. actives 1.8% (n = 300,000); calls by dose curve; tested in HEK293 cells; note: potency is the fitted concentration of half-maximal effect
Starred values were filed as active, the others as inactive; [ ] = another dose, or the depositor's remark. Unless noted, calls come from the whole dose curve; as a rule, active = well fitted curve in the direction sought with a large enough effect; inconclusive = small, poorly fitted or top-dose-only effect, or another doubt; inactive = no such curve, though single readings can be large; an effect the other way counts as inactive or inconclusive. % is set by controls: 0 for no effect and ±100 for the full control effect.

How did COc1ccc(-n2nc3ccc(N)cc3n2)cc1 do in these assays?
FMDV inh: -23%; HCMV inh: 73

Results for CC(=O)C12CCCCC1CC1[C@@H]3CC(C)C4=CC(=O)CC[C@]4(C)C3CC[C@@]12C (stereo partly drawn) ?
FMDV inh: inconclusive; HCV inh: -19%; Lassa entry inh: 28%[46.1 µM]; Giardia FBPA inh: 9%; HCMV inh: -80*; Marburg entry inh: 14%[46.1 µM]

What do the screens show for `CCOc1ccc2nc(NC(=O)C3CCCN(S(=O)(=O)c4c(C)noc4C)C3)sc2c1` (stereo not drawn)?
FMDV inh: inconclusive; HCV inh: 11µM*; Giardia FBPA inh: -1%; HCMV inh: -21

How did COc1cc(CN2CCN(S(=O)(=O)c3ccc(NC(C)=O)cc3)CC2)cc(OC)c1OC do in these assays?
FMDV inh: -15%; Lassa entry inh: -2%[46.1 µM]; HCMV inh: -106*

What do the screens show for `COc1ccc(S(=O)(=O)Nc2ccccc2-c2nnn(CC(=O)Nc3ccccc3OC)n2)cc1`?
FMDV inh: inconclusive; HCV inh: inconclusive; Lassa entry inh: inconclusive; Giardia FBPA inh: -7%; HCMV inh: -19; Marburg entry inh: inconclusive

How did CCOc1ccc(CCNC(=O)c2ccc3c(c2)nc2n3CCOC2)cc1OCC do in these assays?
FMDV inh: 0%; Lassa entry inh: 0%[46.1 µM]; HCMV inh: 6

How did COc1ccc(-c2nnc(SCC(=O)Oc3cc(C)ccc3C)o2)cc1 do in these assays?
FMDV inh: -23%; Lassa entry inh: 12%[46.1 µM]; HCMV inh: -4; Marburg entry inh: -21%[46.1 µM]

Results for CCCCCCCCCCCCCCCC(O)C(N)CO (stereo not drawn) ?
FMDV inh: -3%; HCV inh: 0%[8.37 µM]; Lassa entry inh: 7%; Giardia FBPA inh: 2%; HCMV inh: -98*; Marburg entry inh: 31%

How did CCCC/C=C/[C@H](c1ccccc1)[C@H](CO)Cc1cnc2ccccc2c1 do in these assays?
Giardia FBPA inh: 6%

How did COC(=O)N1CCC[C@@]2(CCN(C(=O)Nc3ccc(OC)cc3)C2)C1 do in these assays?
FMDV inh: -6%; Giardia FBPA inh: -20%

How did COCCNc1nc(NCc2ccc(C)cc2C)c2sccc2n1 do in these assays?
FMDV inh: inconclusive; HCMV inh: -36

How did Cc1ccc(N/C(N)=N/c2nc(C)cc(N3CCCCC3)n2)c(C)c1 do in these assays?
FMDV inh: 16µM*; HCV inh: 2.8µM*; Lassa entry inh: inconclusive; Giardia FBPA inh: 6%; HCMV inh: inconclusive; Marburg entry inh: inconclusive

Results for C=CCn1c(C(CCCC)CC(O)COCCC)n[nH]c1=S (stereo not drawn) ?
FMDV inh: -21%; HCV inh: -3%; Giardia FBPA inh: inconclusive; HCMV inh: -17

Results for O=C(CCn1c(=O)oc2cc(Cl)ccc21)Nc1ccc(O)cc1 ?
FMDV inh: 10%; HCV inh: 10%; Giardia FBPA inh: 7%; HCMV inh: -14; Marburg entry inh: 23%[46.1 µM]

What do the screens show for `CCCCn1c(CN2CCN(c3ccccc3)CC2)nc2c1c(=O)n(C)c(=O)n2C`?
FMDV inh: 0%; HCV inh: 7.1µM*; Giardia FBPA inh: -6%

What do the screens show for `COc1ccc2cc(/C=N/O)c(Cl)nc2c1`?
FMDV inh: 24%; HCV inh: inconclusive; Lassa entry inh: inconclusive; Giardia FBPA inh: 3%; HCMV inh: 52; Marburg entry inh: 17%

How did N#C/C(=C/c1cn(-c2ccccc2)nc1-c1cccc(OCc2ccccc2)c1)C(=O)NCCCn1ccnc1 do in these assays?
FMDV inh: 0%; HCV inh: inconclusive; Lassa entry inh: inconclusive; Giardia FBPA inh: 3%; HCMV inh: 16; Marburg entry inh: 11µM*

How did CCSc1ncc(Cl)c(C(=O)Nc2sc3c(c2C(=O)NCc2cccnc2)CCCC3)n1 do in these assays?
HCV inh: 10µM*; Lassa entry inh: -23%; Giardia FBPA inh: 5%; HCMV inh: -15; Marburg entry inh: -2%

Results for Cn1c(=O)c2c(nc(N3CCOCC3)n2Cc2ccccc2F)n(C)c1=O ?
FMDV inh: -9%; Lassa entry inh: -1%[46.1 µM]; HCMV inh: -104*; Marburg entry inh: -3%[46.1 µM]

Results for Cc1ccccc1OCC(O)Cn1c(=N)n(Cc2ccccc2)c2ccccc21 (stereo not drawn) ?
FMDV inh: inconclusive; HCV inh: inconclusive; Lassa entry inh: inconclusive; Giardia FBPA inh: -6%; HCMV inh: -74*; Marburg entry inh: inconclusive

Results for Cc1nc(C)c(-c2csc(Nc3ccc(C(=O)O)c(O)c3)n2)s1 ?
FMDV inh: 28%; HCV inh: 1%; Giardia FBPA inh: -18%; HCMV inh: 19

How did CCc1nnc(NC(=O)c2ccc3c(=O)n4c(nc3c2)CCCCC4)s1 do in these assays?
FMDV inh: 17%; HCV inh: inconclusive; Lassa entry inh: 1%; Giardia FBPA inh: 19%; HCMV inh: -14; Marburg entry inh: -3%

What do the screens show for `Cc1cc(F)ccc1NC(=O)CCS(=O)(=O)c1cccc2nsnc12`?
FMDV inh: -2%; Lassa entry inh: inconclusive; HCMV inh: 4; Marburg entry inh: 7%[46.1 µM]

Results for CCCn1c(C)cc(C(=O)CSc2nc3ccccc3c(=O)n2Cc2ccco2)c1C ?
FMDV inh: 9%; HCV inh: inconclusive; Lassa entry inh: inconclusive; Giardia FBPA inh: -3%; HCMV inh: inconclusive; Marburg entry inh: inconclusive

What do the screens show for `CCCc1c(OCC(O)COc2ccc3c(=O)cc(C(=O)O)oc3c2CCC)ccc(C(C)=O)c1O` (stereo not drawn)?
FMDV inh: -6%; Giardia FBPA inh: 12%

How did Cc1cccn2c(=O)c3cc(C(=O)NCC4CCCO4)c(=N)n(CC4CCCO4)c3nc12 (stereo not drawn) do in these assays?
FMDV inh: -15%; HCV inh: 6%; Lassa entry inh: 14%; Giardia FBPA inh: 5%; HCMV inh: -70*; Marburg entry inh: inconclusive

How did CCOc1ccc(NC(=O)CC2C(=O)N(c3ccccc3)C(=O)N2Cc2cccc(OC)c2)cc1 (stereo not drawn) do in these assays?
FMDV inh: 13%; Lassa entry inh: 0%[46.1 µM]; HCMV inh: -10

What do the screens show for `O=C(CCc1nc2ccccc2c(=O)[nH]1)N1CCN(c2ccccc2Cl)CC1`?
FMDV inh: inconclusive; HCV inh: 11µM*; HCMV inh: 2

How did CN(C(=O)COC(=O)c1ccc2c(c1)OCCO2)c1ccccc1 do in these assays?
FMDV inh: 47%; HCV inh: 13%; Lassa entry inh: 21%; Giardia FBPA inh: 4%; HCMV inh: -69*; Marburg entry inh: inconclusive

Results for NC(=O)CSc1nnc(Cn2cnc3ccccc32)o1 ?
FMDV inh: -21%; HCV inh: 3%; Giardia FBPA inh: -11%; HCMV inh: -6

Source: PubChem (National Center for Advancing Translational Sciences (NCATS))
